Compound activity deposited in PubChem BioAssay by National Center for Advancing Translational Sciences (NCATS).
BRCA1 expr act – increases BRCA1 expression; Potency, µM (titrated, usually from 46.1 µM), most hits filed as activators; MCF7-BRCA1-FFLuc reporter, luminescence, 48 h; response scale: scaled: vehicle 0%, 10 µM genistein 100%; hit rate 1.1% among 380,000; further: nearly all actives have a fitted effect of over 80% in size
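Reporter cells (MCF7, BRCA1 promoter-firefly luciferase) received library compounds across a concentration series for 48 h. End-point luminescence was measured and concentration-effect curves derived after normalization.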
PLK1 PBD inh – PLK1 (human) polo-box domain binding inhibition. P53350. Plk1 PBD binding of FITC phosphopeptide, fluorescence polarization. Potency, µM, usual class: inhibitors. hit rate 2.8% among 360,000. AID 720504; further: series mostly up to about 57 µM; nearly all actives have a fitted effect of over 65% in size
VDR inh – inhibitors of human vitamin D receptor. Potency, µM, actives largely listed as inhibitors. hit rate 0.93% among 400,000. VDR-SRC2-3 peptide fluorescence polarization, 2 h. AID 504847
Target sequence (P11473 whole entry, looked up): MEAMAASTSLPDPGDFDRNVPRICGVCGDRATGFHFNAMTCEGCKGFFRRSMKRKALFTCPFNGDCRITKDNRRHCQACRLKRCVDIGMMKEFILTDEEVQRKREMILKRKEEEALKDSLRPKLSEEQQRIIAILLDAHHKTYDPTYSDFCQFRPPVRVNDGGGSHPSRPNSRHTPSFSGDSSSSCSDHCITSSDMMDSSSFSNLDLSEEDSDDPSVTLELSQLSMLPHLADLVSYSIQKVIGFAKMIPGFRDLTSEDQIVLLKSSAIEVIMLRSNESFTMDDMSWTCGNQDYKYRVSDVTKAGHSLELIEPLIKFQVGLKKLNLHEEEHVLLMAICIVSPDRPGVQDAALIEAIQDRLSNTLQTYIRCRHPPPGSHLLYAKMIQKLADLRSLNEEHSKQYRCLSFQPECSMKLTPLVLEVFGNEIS
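Measured by FP: displacement of SRC2-3 coactivator peptide from VDR by library compounds, following a two-hour ambient incubation.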
Tb PFK block – T. brucei PFK enzyme inhibition; Potency, µM (top dose mostly 57.5 µM), most hits filed as inhibitors; T. brucei PFK, ADP-Glo luminescence; AID 485367; hit rate 0.17% among 330,000; further: nearly all actives have a fitted effect of over 60% in size
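1.25 nM PFK with 0.5 mM F6P and 0.1 mM ATP in 0.1 M TEA pH 8.0, 5 mM MgCl2, incubated 45 min at room temperature; ADP measured by ADP-Glo luminescence; compounds titrated up to 57 uM.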
Numbers stand for hits. Rows were chosen to be rich in hits. Some 3.9% of all compounds tested hit in one or more screens of this group. The call rests on the fitted dose curve; in most records, active means well fitted curve in the direction sought with a large enough effect; inconclusive means small, poorly fitted or top-dose-only effect, or another doubt; inactive means no such curve, though single readings can be large; an effect the other way counts as inactive or inconclusive.

Cc1cc(C)cc(NC2=C(N)C(=O)c3ccccc3C2=O)c1 was read as BRCA1 expr act inactive, PLK1 PBD inh inactive, VDR inh 89µM and Tb PFK block inactive.
For Cc1ccsc1/C=N/N1CCN(Cc2ccccc2)CC1 the results were BRCA1 expr act inconclusive, PLK1 PBD inh 21.2µM, VDR inh inactive and Tb PFK block inactive.
Screening O=C(CSc1nnnn1-c1ccc(O)cc1)Nc1ccc(N2CCOCC2)c(Cl)c1 returned BRCA1 expr act inactive, PLK1 PBD inh inactive, VDR inh inactive and Tb PFK block inactive.
`Cn1cc([C@]2(O)C(=O)Nc3ccc(F)cc32)c2ccccc21` gave PLK1 PBD inh inactive.
Screening Cc1ccccc1C(=O)Nc1cccc(-c2ccc(N3CCOCC3)nn2)c1 returned BRCA1 expr act 14.1µM, PLK1 PBD inh inactive, VDR inh inactive and Tb PFK block inactive.
CC(=O)c1ccc(NC(=S)NCCc2ccc(S(N)(=O)=O)cc2)cc1 was read as BRCA1 expr act inactive, PLK1 PBD inh inactive, VDR inh inactive and Tb PFK block inactive.
Screening O=C(CN1C(=O)/C(=C2/SC(=S)N(CCS(=O)(=O)O)C2=O)c2ccccc21)Nc1cccc(C(F)(F)F)c1 returned BRCA1 expr act inactive, PLK1 PBD inh 10.6µM, VDR inh inconclusive and Tb PFK block inconclusive.
Screening O=C(Nc1ccc2[nH]c(=S)sc2c1)c1ccccc1 returned BRCA1 expr act inconclusive, PLK1 PBD inh inconclusive, VDR inh inconclusive and Tb PFK block inactive.
For Clc1ccccc1-c1cncnc1NCCN1CCOCC1 the results were VDR inh inactive.
`Cc1cc(NC(=O)CSc2ncc(C(=O)Nc3ccc(C)c(C)c3)c(=O)n2C)no1` gave VDR inh inactive.
`CCOC(=O)C(NC(=O)CC)(Nc1ccc(S(=O)(=O)Nc2onc(C)c2C)cc1)C(F)(F)F` (stereo not given) gave BRCA1 expr act inactive, PLK1 PBD inh 26.7µM, VDR inh inactive and Tb PFK block inactive.
`Cc1nc2nc(-c3cccs3)cn2nc1C` gave BRCA1 expr act inactive, PLK1 PBD inh 30µM, VDR inh inactive and Tb PFK block inactive.
S=C(NCc1ccco1)NCc1ccco1 was read as BRCA1 expr act inactive, PLK1 PBD inh 6µM and VDR inh inconclusive.
Screening COc1ccc2nc(/C=N/NC(=O)CCCCCNC(=O)OC(C)(C)C)ccc2c1 returned BRCA1 expr act inactive, PLK1 PBD inh inactive, VDR inh inactive and Tb PFK block inactive.
Cc1ccccc1/C=N/N1C(=O)CSC1=S was read as BRCA1 expr act inactive, PLK1 PBD inh inconclusive, VDR inh inactive and Tb PFK block inactive.
Screening CC(CC(=O)Nc1ccc(F)cc1)S(=O)(=O)c1cc2c3c(c1)CCN3C(=O)CC2 (stereo not given) returned BRCA1 expr act inactive and VDR inh inactive.
Screening CC1=C(C(=O)N(C)C)CC(CC(=O)NCCCCc2ccccc2)C(=O)N1Cc1ccccc1 (stereo not given) returned BRCA1 expr act inactive and PLK1 PBD inh inactive.
`Nc1c(C(=O)NCc2ccco2)nnn1-c1ccccc1` gave BRCA1 expr act 13µM, PLK1 PBD inh inactive, VDR inh inactive and Tb PFK block inactive.
Screening C=CCNC(=S)Nc1sc2c(c1C(N)=O)CCCC2 returned BRCA1 expr act inactive, PLK1 PBD inh 13µM, VDR inh inconclusive and Tb PFK block inactive.
Screening CC1Sc2ccc(S(=O)(=O)CCC(=O)Nc3ccccc3Cl)cc2NC1=O (stereo not given) returned BRCA1 expr act inactive, PLK1 PBD inh 27µM, VDR inh inactive and Tb PFK block inactive.
Cc1ccc(C(=O)CCS(=O)(=O)c2ccc(F)cc2)cc1 was read as BRCA1 expr act inactive, PLK1 PBD inh 9.47µM, VDR inh 25.1µM and Tb PFK block inactive.
For CC(C)Cn1c(N)c(C(=O)COC(=O)C2CCCCC2)c(=O)n(C)c1=O the results were BRCA1 expr act inactive, PLK1 PBD inh 24µM, VDR inh inconclusive and Tb PFK block inactive.
Screening COC(=O)[C@@H](NC(=O)O[C@@H]1C(=O)c2cc(Br)ccc2O[C@H]1c1ccc2c(c1)OCO2)C(C)C returned VDR inh inactive.
`Cc1nc2ccc(NC(=O)Cc3ccsc3)cc2s1` gave BRCA1 expr act 11µM, PLK1 PBD inh inactive, VDR inh inactive and Tb PFK block inactive.
